Assay results published in PubChem BioAssay (EPA / NIEHS).
Where “and” joins values, the source holds several entries; their conditions need not be identical. Equal values may be shown once. The source holds several records for some structures; these can differ, active in one and inactive in another. Calls of active or inactive are those of the source. Rule for the calls: active = hit-call score of the fitted dose curve at least 0.9, where 1 is the maximum; inactive = score below 0.9.

Assays:
[1] = ATG_M_61_CIS: Attagene CIS-FACTORIAL HepG2 Assay for M61 Transcription Factor (Internal Marker) (AID 2282937); details: HepG2 Attagene CIS-FACTORIAL M61 internal marker reporter; actives raise or lower the signal
Procedure, shortened: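 Human liver HepG2, transient MRTU transfection (cis promoter elements), 24 h compound. Total RNA → oligo(dT) RT → PCR → FAM label → HpaI → CE. Internal background marker; bidirectional fitting, DMSO = baseline.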

[2] = ATG_EGR_CIS: Attagene CIS-FACTORIAL HepG2 Assay for human Early Growth Response 1 (EGR1) (AID 2282938); details: HepG2 Attagene CIS-FACTORIAL EGR reporter mRNA; actives raise or lower the signal
Procedure, shortened: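 Transient transfection of human HepG2 with multiple cis-regulated reporter units, chemical exposure 24 h, total RNA isolated. Reverse transcription, PCR, fluorescent labelling and capillary electrophoresis quantify reporter transcripts; activity fitted bidirectionally against DMSO.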

[3] = ATG_M_19_CIS: Attagene CIS-FACTORIAL HepG2 Assay for M19 Transcription Factor (Internal Marker) (AID 2282939); details: HepG2 Attagene CIS-FACTORIAL M19 internal marker reporter; actives raise or lower the signal
Procedure, shortened: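 Background-control endpoint from a multiplexed HepG2 reporter panel. Cells carrying cis-regulated reporter constructs are treated 24 h, then reporter transcripts are amplified, fluorescently labelled and sized by capillary electrophoresis. DMSO defines baseline.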

[4] = ATG_ERE_CIS: Attagene CIS-FACTORIAL HepG2 Assay for Estrogen Response Element (ERE) (AID 2282940); details: HepG2 ERE cis-reporter, Attagene RNA transcript; actives raise or lower the signal
Procedure, shortened: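 Cells used were human hepatoma HepG2, transfected with multiple reporter transcription units under cis-regulatory promoters. Reporter mRNA, read 24 h post-dosing via fluorescent RT-PCR products on capillary electrophoresis, was fitted bidirectionally relative to DMSO.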

[5] = ATG_Ets_CIS: Attagene CIS-FACTORIAL HepG2 Assay for human Erythroblast Transformation Specific (ETS) (AID 2282941); details: HepG2 ETS cis-reporter transcription, actives raise or lower the signal
Procedure, shortened: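 HepG2 cells transiently transfected with cis-promoter reporter transcription units were dosed for 24 h; reporter mRNA was measured by RT-PCR, 6-FAM primer extension, HpaI digestion and capillary electrophoresis, with bidirectional fitting against DMSO baseline.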

[6] = molecular target: Hepatocyte nuclear factor 3-beta (Homo sapiens) (UniProt Q9Y261); experiment: ATG_FoxA2_CIS: Attagene CIS-FACTORIAL HepG2 Assay for human Forkhead box A2 (FOXA2) (AID 2282942); details: HepG2 cis-reporter transcription factor activity, 24 h; actives raise or lower the signal
Hepatocyte nuclear factor 3-beta (Homo sapiens), sequence (Q9Y261 whole entry, looked up): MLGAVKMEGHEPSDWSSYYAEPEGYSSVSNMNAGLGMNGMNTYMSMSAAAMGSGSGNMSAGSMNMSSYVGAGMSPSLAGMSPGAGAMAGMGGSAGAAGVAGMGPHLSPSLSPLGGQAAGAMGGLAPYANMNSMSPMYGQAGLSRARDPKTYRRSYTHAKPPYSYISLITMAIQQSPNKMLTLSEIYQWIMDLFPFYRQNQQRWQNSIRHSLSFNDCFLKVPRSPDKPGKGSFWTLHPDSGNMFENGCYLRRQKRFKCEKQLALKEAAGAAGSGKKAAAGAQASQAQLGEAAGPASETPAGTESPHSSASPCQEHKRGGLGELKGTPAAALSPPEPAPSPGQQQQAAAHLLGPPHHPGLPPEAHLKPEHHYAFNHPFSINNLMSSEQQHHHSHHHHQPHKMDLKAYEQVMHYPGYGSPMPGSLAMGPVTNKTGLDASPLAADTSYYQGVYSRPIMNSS
Procedure, shortened: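 Transient MRTU transfection of HepG2 liver cells; 24 h treatment; total RNA → oligo(dT) RT → PCR → FAM primer extension → HpaI cut → CE. Bidirectional fit vs DMSO.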

[7] = ATG_FoxO_CIS: Attagene CIS-FACTORIAL HepG2 Assay for human Forkhead box O (FoxO) (AID 2282943); details: HepG2 Attagene cis-reporter, FoxO element, mRNA; actives raise or lower the signal
Procedure, shortened: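 Human hepatoma HepG2 cells carry transiently introduced reporter transcription units controlled by cis promoter elements. Chemical treatment lasted 24 h, and mRNA signal was compared with DMSO.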

[8] = ATG_GATA_CIS: Attagene CIS-FACTORIAL HepG2 Assay for human GATA Binding Protein (AID 2282944); details: HepG2 GATA cis-element reporter, Attagene multiplex mRNA; actives raise or lower the signal
Procedure, shortened: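 Endogenous transcription factor activity was captured through cis-promoter-driven reporters in transfected HepG2 cells. After 24 h exposure, reporter transcripts were quantified by RT-PCR with fluorescent capillary electrophoresis, and responses fitted both directions against DMSO.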

[9] = ATG_GLI_CIS: Attagene CIS-FACTORIAL HepG2 Assay for human Zinc Finger Protein GLI1 (AID 2282945); details: HepG2, Attagene cis-factorial reporter mRNA, GLI element; actives raise or lower the signal
Procedure, shortened: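 Bidirectional curve fits relative to DMSO, using reporter mRNA levels from RT-PCR plus capillary electrophoresis. Cells were HepG2 transiently carrying cis-regulated reporter constructs, harvested 24 h after dosing.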

[10] = molecular target: Bile acid receptor (Homo sapiens) (UniProt Q96RI1); experiment: ATG_IR1_CIS: Attagene CIS-FACTORIAL HepG2 Assay for human Nuclear Receptor Subfamily 1 Group H Member 4 (NR1H4), IR1 submotif (AID 2282946); details: IR1 reporter transcription, actives raise or lower the signal
Bile acid receptor (Homo sapiens), sequence (Q96RI1 whole entry, looked up, the tested form may be a part): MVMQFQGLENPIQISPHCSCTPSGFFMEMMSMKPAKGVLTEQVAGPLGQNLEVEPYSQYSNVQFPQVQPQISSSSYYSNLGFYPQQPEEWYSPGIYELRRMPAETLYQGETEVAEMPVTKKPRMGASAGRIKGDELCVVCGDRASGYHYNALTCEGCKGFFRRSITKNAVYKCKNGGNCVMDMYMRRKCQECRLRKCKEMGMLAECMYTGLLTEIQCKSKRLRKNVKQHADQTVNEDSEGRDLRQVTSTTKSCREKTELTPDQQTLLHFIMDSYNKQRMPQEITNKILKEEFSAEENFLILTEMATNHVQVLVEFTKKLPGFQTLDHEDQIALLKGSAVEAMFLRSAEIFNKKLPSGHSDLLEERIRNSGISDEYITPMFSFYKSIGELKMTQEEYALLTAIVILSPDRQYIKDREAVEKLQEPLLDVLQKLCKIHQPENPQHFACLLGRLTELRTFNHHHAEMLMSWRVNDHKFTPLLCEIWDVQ
Procedure, shortened: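 Cells (human HepG2) carry transiently transfected cis-promoter reporter transcription units. Compounds are incubated 24 h, total RNA is reverse-transcribed and amplified, and labelled fragments are resolved by capillary electrophoresis. Curves use DMSO as baseline.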

[11] = ATG_GRE_CIS: Attagene CIS-FACTORIAL HepG2 Assay for human Glucocorticoid Response Elements (GRE) (AID 2282947); details: HepG2 GRE cis-reporter, Attagene multiplex mRNA; actives raise or lower the signal
Procedure, shortened: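 Assay uses human hepatoma HepG2 cells transfected with cis-promoter reporter units, exposed 24 h. mRNA from reporters detected by RT-PCR plus capillary electrophoresis; DMSO serves as negative control and baseline.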

[12] = ATG_ISRE_CIS: Attagene CIS-FACTORIAL HepG2 Assay for human Interferon Regulatory Factor 1 (IRF1) binding to an Interferon-Stimulated Response Element (ISRE) (AID 2282948); details: HepG2 ISRE cis-reporter (Attagene), mRNA transcription readout; actives raise or lower the signal
Procedure, shortened: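 HepG2 cells transiently transfected with multiplexed cis-promoter reporter units; after 24 h compound exposure, reporter mRNA quantified by RT-PCR, FAM labelling, HpaI digestion and capillary electrophoresis. Bidirectional fit versus DMSO baseline.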

[13] = ATG_M_32_CIS: Attagene CIS-FACTORIAL HepG2 Assay for M32 Transcription Factor (Internal Marker) (AID 2282949); details: HepG2 Attagene cis-factorial M32 reporter, mRNA; actives raise or lower the signal;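 note: background control marker of the multiplexed CIS panel rather than a real target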
Procedure, shortened: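 Internal background marker read-out: RT-PCR/capillary electrophoresis fluorescence of reporter transcripts from transiently transfected HepG2 cells after 24 h chemical exposure. Activity fitted bidirectionally relative to DMSO negative control.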

[14] = molecular target: Hypoxia-inducible factor 1-alpha (Homo sapiens) (UniProt Q16665); experiment: ATG_HIF1a_CIS: Attagene CIS-FACTORIAL HepG2 Assay for human Hypoxia Inducible Factor 1 (HIF1A) (AID 2282951); details: HepG2 Attagene cis-factorial HIF1a reporter transcription; actives raise or lower the signal
Hypoxia-inducible factor 1-alpha (Homo sapiens), sequence (Q16665 whole entry, looked up, the tested form may be a part): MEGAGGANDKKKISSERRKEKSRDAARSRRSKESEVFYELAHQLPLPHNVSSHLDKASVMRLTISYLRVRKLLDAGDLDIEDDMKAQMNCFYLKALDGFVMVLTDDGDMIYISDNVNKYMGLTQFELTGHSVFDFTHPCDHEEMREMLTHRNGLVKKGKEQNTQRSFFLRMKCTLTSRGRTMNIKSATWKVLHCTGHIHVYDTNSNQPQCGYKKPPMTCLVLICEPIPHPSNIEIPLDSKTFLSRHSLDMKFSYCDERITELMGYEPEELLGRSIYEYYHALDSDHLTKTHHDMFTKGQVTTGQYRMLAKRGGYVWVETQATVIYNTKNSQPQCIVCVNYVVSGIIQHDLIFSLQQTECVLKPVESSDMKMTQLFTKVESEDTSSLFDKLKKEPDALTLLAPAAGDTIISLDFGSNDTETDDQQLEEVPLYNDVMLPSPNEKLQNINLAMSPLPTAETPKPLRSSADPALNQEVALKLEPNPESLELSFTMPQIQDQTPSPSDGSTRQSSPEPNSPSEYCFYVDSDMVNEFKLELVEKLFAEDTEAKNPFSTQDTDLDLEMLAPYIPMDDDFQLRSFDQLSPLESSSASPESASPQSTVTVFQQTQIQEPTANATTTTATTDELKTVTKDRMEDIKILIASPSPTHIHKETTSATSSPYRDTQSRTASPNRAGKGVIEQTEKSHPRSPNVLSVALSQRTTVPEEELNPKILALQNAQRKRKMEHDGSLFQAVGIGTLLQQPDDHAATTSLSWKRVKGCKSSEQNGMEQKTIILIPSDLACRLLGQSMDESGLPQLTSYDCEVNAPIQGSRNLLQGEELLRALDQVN
Procedure, shortened: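 Transient MRTU transfection of human HepG2 liver cells, 24 h compound treatment, then total RNA isolation, oligo(dT) reverse transcription, PCR amplification, fluorescent labelling and capillary electrophoresis of reporter fragments. Gain or loss relative to DMSO.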

[15] = molecular target: Hepatocyte nuclear factor 6 (Homo sapiens) (UniProt Q9UBC0); experiment: ATG_HNF6_CIS: Attagene CIS-FACTORIAL HepG2 Assay for human Hepatocyte Nuclear Factor 6 (HNF6) (AID 2282952); details: HepG2 Attagene cis-factorial HNF6 reporter transcription; actives raise or lower the signal
Hepatocyte nuclear factor 6 (Homo sapiens), sequence (Q9UBC0 whole entry, looked up, the tested form may be a part): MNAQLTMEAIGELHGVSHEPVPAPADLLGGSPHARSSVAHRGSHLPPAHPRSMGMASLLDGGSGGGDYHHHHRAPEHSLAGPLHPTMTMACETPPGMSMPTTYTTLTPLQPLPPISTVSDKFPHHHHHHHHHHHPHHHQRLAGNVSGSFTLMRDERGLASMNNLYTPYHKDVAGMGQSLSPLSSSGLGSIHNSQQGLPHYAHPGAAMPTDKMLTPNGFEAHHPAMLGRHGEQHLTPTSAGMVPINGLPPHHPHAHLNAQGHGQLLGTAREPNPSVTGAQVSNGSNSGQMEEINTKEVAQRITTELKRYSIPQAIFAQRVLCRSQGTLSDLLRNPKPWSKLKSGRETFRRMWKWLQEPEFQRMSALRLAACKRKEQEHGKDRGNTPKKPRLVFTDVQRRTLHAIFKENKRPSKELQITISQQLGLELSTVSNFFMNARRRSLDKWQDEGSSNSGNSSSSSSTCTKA
Procedure, shortened: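 HepG2 cells transiently transfected with cis-element-driven multiplexed reporter units measuring endogenous transcription factor activity. After 24 h exposure, reporter mRNA quantified by RT-PCR, FAM-labelled fragments and capillary electrophoresis; bidirectional fitting versus DMSO.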

[16] = molecular target: Heat shock factor protein 1 (Homo sapiens) (UniProt Q00613); experiment: ATG_HSE_CIS: Attagene CIS-FACTORIAL HepG2 Assay for human Heat Shock Transcription Factor 1 (HSE) (AID 2282953); details: HepG2 HSE cis-reporter, Attagene RNA transcription; actives raise or lower the signal
Heat shock factor protein 1 (Homo sapiens), sequence (Q00613 whole entry, looked up, the tested form may be a part): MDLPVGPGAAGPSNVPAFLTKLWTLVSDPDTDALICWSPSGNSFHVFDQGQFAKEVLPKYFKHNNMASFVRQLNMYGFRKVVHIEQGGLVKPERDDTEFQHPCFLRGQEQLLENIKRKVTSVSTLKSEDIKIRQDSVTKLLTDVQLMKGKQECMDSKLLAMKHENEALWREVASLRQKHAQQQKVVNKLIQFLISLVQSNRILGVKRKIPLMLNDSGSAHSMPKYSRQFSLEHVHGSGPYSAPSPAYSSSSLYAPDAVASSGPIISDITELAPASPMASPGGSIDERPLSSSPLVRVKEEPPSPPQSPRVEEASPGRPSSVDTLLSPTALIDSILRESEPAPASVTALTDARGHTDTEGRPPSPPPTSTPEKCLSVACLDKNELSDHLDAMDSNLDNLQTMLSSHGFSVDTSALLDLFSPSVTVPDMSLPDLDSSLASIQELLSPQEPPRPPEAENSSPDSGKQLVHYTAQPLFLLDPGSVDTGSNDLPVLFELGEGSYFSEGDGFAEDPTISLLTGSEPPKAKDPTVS
Procedure, shortened: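 Cells were transfected with cis-element-driven reporter constructs, dosed for 24 h, then total RNA was reverse-transcribed and reporter cDNA amplified, FAM-labelled and digested with HpaI. Fragments were resolved by capillary electrophoresis; gain or loss was fitted against DMSO.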

[17] = ATG_MRE_CIS: Attagene CIS-FACTORIAL HepG2 Assay for human Metal Responsive Element (MRE) (AID 2282954); details: HepG2 MRE cis-reporter transcription, Attagene multiplex; actives raise or lower the signal
Procedure, shortened: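 After a 24 h chemical exposure, transiently transfected HepG2 cells yield RNA whose reporter sequences are amplified, FAM-labelled and sized by capillary electrophoresis. Curves are fitted bidirectionally relative to DMSO.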

[18] = ATG_M_06_CIS: Attagene CIS-FACTORIAL HepG2 Assay for M06 Transcription Factor (Internal Marker) (AID 2282950); details: HepG2 Attagene CIS-FACTORIAL M06 internal marker reporter; actives raise or lower the signal
Procedure, shortened: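 Steps: transfect HepG2 with multiplexed cis-element reporter constructs; dose chemical 24 h; extract RNA with DNase treatment; reverse-transcribe, PCR-amplify, 6-FAM label, HpaI digest; separate fragments by capillary electrophoresis. Activity fitted both directions versus DMSO.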

Measured: AC50

Clc1ccc(C(Cl)(Cl)Cl)cc1
inactive: [1] | [2] | [3] | [4] | [5] | [6] | [7] | [8] | [9] | [10] | [11] | [12] | [13] | [14] | [15] | [16] | [17]

O=C(O)C(F)(F)C(F)(F)C(F)(F)C(F)(F)C(F)(F)C(F)(F)C(F)(F)C(F)(F)C(F)(F)F
inactive: [2] | [3] | [4] | [5] | [6] | [7] | [8] | [11] | [13] | [18] | [14] | [16]
active: [2] 42.9 µM and 22.2 µM | [12] 48.2 µM and 33.8 µM and 90.4 µM | [13] 78.3 µM | [14] 26.6 µM | [16] 50.3 µM and 50 µM | [17] 49.2 µM and 42.6 µM and 22.6 µM

Cc1cccc(C)c1N
inactive: [2] | [3] | [4] | [5] | [6] | [7] | [8] | [9] | [10] | [12] | [13] | [18] | [14] | [15] | [16] | [17]

c1ccc(-c2ccccc2)cc1
active: [4] 81.8 µM | [12] 110 µM
inactive: [2] | [3] | [5] | [6] | [7] | [8] | [10] | [13] | [14] | [16] | [17]

CCOC(=O)C(O)(c1ccc(Cl)cc1)c1ccc(Cl)cc1
inactive: [1] | [2] | [3] | [5] | [6] | [7] | [8] | [9] | [12] | [13] | [16]
active: [4] 2.98 µM | [14] 0.000836 µM | [17] 11.1 µM

Cc1cccc([N+](=O)[O-])c1
inactive: [2] | [3] | [4] | [5] | [6] | [7] | [8] | [10] | [11] | [12] | [13] | [15] | [16] | [17]
active: [14] 181 µM

NS(=O)(=O)C(F)(F)C(F)(F)C(F)(F)C(F)(F)C(F)(F)C(F)(F)C(F)(F)C(F)(F)F
inactive: [2] | [3] | [5] | [6] | [7] | [8] | [10] | [12] | [13] | [18] | [14]
active: [2] 52 µM and 40.8 µM | [4] 14.2 µM and 38.2 µM and 5.74 µM | [5] 38.8 µM | [6] 258 µM | [10] 9.66 µM | [12] 91.1 µM and 35.8 µM | [14] 8.26 µM | [16] 59.8 µM and 115 µM and 28.3 µM | [17] 52.2 µM and 39.2 µM and 50 µM
